Measurements published in PubChem BioAssay (NCATS).
Inconclusive results are not listed. Calls of active or inactive are those of the source. Unless noted, calls come from the whole dose curve; as a rule, active = well fitted inhibition curve with a large enough effect; inconclusive = small, poorly fitted or top-dose-only effect; inactive = no such curve, though single readings can be large or run the other way.

Columns and labels:
[1] = qHTS assay to identify inhibitors of the type 1 interferon - major histocompatibility complex class I in skeletal muscle: Counter screen cell viability and HiBit confirmation (AID 1347412); conditions: iHSKM muscle cells + IFN-b, HiBiT or CellTiter-Glo, 24 h; for activity change, negative = inhibition: HiBiT, at 45.9 µM (top of the series); for Potency: Viability; note: potency is the fitted concentration of half-maximal effect; for activity change, negative = inhibition: % is set by controls: 0 for no effect and ±100 for the full control effect; for all read-outs here: nearly all actives have a fitted effect of over 60% in size
In short: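 CRISPR HLA-B*08:01-HiBit immortalized human myoblasts (C25cl48) stimulated with 4 ng/ml IFN-beta and compounds (12-point 1:3, top 46 uM final) for 24 h at 37 C. Duplicate plates read by HiBit lytic luminescence or CellTiter Glo ATP.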

[2] = qHTS assay for small molecule activators of the human pregnane X receptor (PXR) signaling pathway (AID 720659; call rule not given here; note: 0% is about no effect); conditions: DPX-2 HepG2 CYP3A4-luciferase, 24 h; series mostly up to 92.3 µM

**Q.** For CN[C@@H]1C[C@@H](c2ccc(Cl)c(Cl)c2)c2ccccc21, which activity change, negative = inhibition [1] is on record?
**A.** -7.12% (inactive)

**Q.** Which results are given for CCCCCC[C@H]1C(=O)O[C@H](C)[C@H](NC(=O)c2cccc(NC=O)c2O)C(=O)O[C@@H](C)[C@@H]1OC(=O)CC(C)C?
**A.** activity change, negative = inhibition [1]: -17.2% (inactive); outcome [2]: inactive

**Q.** For O=c1[nH]c2ccc(Cl)cc2c(N[C@@H]2CN3CCC2CC3)c1-c1nc2ccccc2[nH]1, which Potency [1] is on record?
**A.** 17.6 µM (active)

**Q.** Which Potency [1] does the source give for COc1ccc2c(c[n+](C)c3c4cc5c(cc4ccc23)OCO5)c1OC here?
**A.** 8.83 µM (active)
